Test results published in PubChem BioAssay AID1159580 (chemical genetic matrix, 2015).
The whole screen tested about 5,500 compounds, of which about 2,000 (36%) were called active. Another 18% or so got no clear call; they are omitted. Rule as the data show it: active = normalized growth mostly below about 0.91 (no sharp cut-off); inconclusive = no clear call, values can overlap the other calls; inactive = mostly above about 0.92. The list shows a part of the results.

Experiment: chemical genetic growth profiling, strain panel (AID 1159580);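 also: tested at 20 µM; growth read once vehicle control cultures reached saturation at 30 °C; 1 = growth at the plate median or of vehicle wells; lower values mean less growth of the strain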
Details: S. cerevisiae deletion strains, growth OD

Measured: normalized growth

COCCOc1ccccc1NC(=S)SCCSC(=S)Nc1ccccc1OCCOC
inactive: locus YAR019C, strain CDC15, active compounds read low 0.988 | locus YBL105C, strain PKC1, active compounds read low 0.978 | locus YBR135W, strain CKS1, active compounds read low 0.978 | locus YBR136W, strain MEC1, active compounds read low 0.977 | locus YBR160W, strain CDC28, active compounds read low 0.979 | locus YDL017W, strain CDC7, active compounds read low 0.98 | locus YDL028C, strain MPS1, active compounds read low 0.98 | locus YDL101C, strain DUN1, active compounds read low 0.973 | locus YDL108W, strain KIN28, active compounds read low 0.97 | locus YDL132W, strain cdc53, active compounds read low 0.976 | locus YDL214C, strain PRR2, active compounds read low 0.911 | locus YDR052C, strain DBF4, active compounds read low 0.981 | locus YDR054C, strain cdc34, active compounds read low 0.976 | locus YDR226W, strain ADK1, active compounds read low 0.969 | locus YDR477W, strain SNF1, active compounds read low 0.955 | locus YER123W, strain YCK3, active compounds read low 0.883 | locus YER133W, strain GLC7, active compounds read low 0.938 | locus YFL009W, strain cdc4, active compounds read low 0.976 | locus YFL029C, strain CAK1, active compounds read low 0.981 | locus YFR003C, strain YPI1, active compounds read low 0.977 | locus YFR019W, strain FAB1, active compounds read low 0.945 | locus YFR028C, strain CDC14, active compounds read low 0.988 | locus YGR040W, strain KSS1, active compounds read low 0.938 | locus YGR052W, strain FMP48, active compounds read low 1 | locus YGR092W, strain DBF2, active compounds read low 0.933 | locus YHR030C, strain SLT2, active compounds read low 1.15 | locus YHR079C, strain IRE1, active compounds read low 1.03 | locus YHR082C, strain KSP1, active compounds read low 1.01 | locus YHR205W, strain SCH9, active compounds read low 0.936 | locus YIL147C, strain SLN1, active compounds read low 0.97 | locus YJL095W, strain BCK1, active compounds read low 1.03 | locus YJL128C, strain PBS2, active compounds read low 0.941 | locus YJL157C, strain FAR1, active compounds read low 0.924 | locus YJR016C, strain ILV3, active compounds read low 0.987 | locus YJR066W, strain TOR1 (second series), active compounds read low 0.899 | locus YJR066W, strain TOR1, active compounds read low 1.03 | locus YKL048C, strain ELM1, active compounds read low 0.944 | locus YKL067W, strain YNK1, active compounds read low 0.937 | locus YKL101W, strain HSL1, active compounds read low 0.931 | locus YKL193C, strain SDS22, active compounds read low 0.985 | locus YKL203C, strain TOR2, active compounds read low 1.02 | locus YLR113W, strain HOG1, active compounds read low 0.931 | locus YLR133W, strain CKI1, active compounds read low 0.947 | locus YLR403W, strain SFP1, active compounds read low 0.944 | locus YML070W, strain DAK1, active compounds read low 0.902 | locus YMR001C, strain CDC5, active compounds read low 0.981 | locus YMR205C, strain PFK2 (second series), active compounds read low 0.939 | locus YMR277W, strain FCP1, active compounds read low 0.984 | locus YNL006W, strain LST8, active compounds read low 0.983 | locus YNL020C, strain ARK1, active compounds read low 0.931 | locus YNL161W, strain CBK1, active compounds read low 0.984 | locus YNL183C, strain NPR1, active compounds read low 1.01 | locus YNL207W, strain RIO2, active compounds read low 0.993 | locus YNL222W, strain SSU72, active compounds read low 0.972 | locus YNL307C, strain MCK1 (second series), active compounds read low 0.946 | locus YOL078W, strain AVO1, active compounds read low 0.98 | locus YOL136C, strain PFK27, active compounds read low 0.918 | locus YOR061W, strain CKA2, active compounds read low 0.92 | locus YOR119C, strain RIO1, active compounds read low 0.991 | locus YOR231W, strain MKK1, active compounds read low 1 | locus YOR329C, strain SCD5, active compounds read low 0.981 | locus YPL031C, strain PHO85, active compounds read low 0.949 | locus YPL153C, strain RAD53, active compounds read low 0.928 | locus YPL204W, strain HRR25, active compounds read low 0.945 | locus YPL209C, strain IPL1, active compounds read low 0.978 | locus YPL256C, strain CLN2, active compounds read low 0.991 | locus YPR025C, strain CCL1, active compounds read low 0.982 | locus YPR106W, strain ISR1, active compounds read low 0.98 | locus YPR111W, strain DBF20, active compounds read low 0.977 | strain NNK1, active compounds read low 0.981 | strain TSCII, active compounds read low 0.99
